Data published in PubChem BioAssay AID1159580 (chemical genetic matrix, 2015).
“And” between values parts separate entries of the source, which are not always exact repeats. Identical values can stand only once. The whole screen tested about 5,500 compounds, of which about 2,000 (36%) were called active. About 18% were inconclusive and are not listed. No stated cut-off is given here; in the data, active means normalized growth mostly below about 0.91 (no sharp cut-off); inconclusive means no clear call, values can overlap the other calls; inactive means mostly above about 0.92. Some of the results follow.

Test: chemical genetic growth profiling, strain panel (AID 1159580);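 further: tested at 20 µM; growth read once vehicle control cultures reached saturation at 30 °C; 1 = growth at the plate median or of vehicle wells; lower values mean less growth of the strain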
Details: growth OD

Measured: normalized growth

O=C(O)c1cc(=O)c2c(Cl)cc(Cl)cc2[nH]1
inactive: S. cerevisiae deletion strains, locus YJL187C, strain SWE1, active compounds read low 1.02 | S. cerevisiae deletion strains, locus YJR043C, strain POL32, active compounds read low 1 | S. cerevisiae deletion strains, locus YJR075W, strain HOC1, active compounds read low 0.985 | S. cerevisiae deletion strains, locus YKL009W, strain mrt4, active compounds read low 1 | S. cerevisiae deletion strains, locus YKL068W, active compounds read low 1 | S. cerevisiae deletion strains, locus YKL085W, strain MDH1 (second series), active compounds read low 1.01 | S. cerevisiae deletion strains, locus YKL085W, strain MDH1, active compounds read low 1.01 | S. cerevisiae deletion strains, locus YKL160W, strain elf1, active compounds read low 1.01 | S. cerevisiae deletion strains, locus YKL190W, strain CNB1, active compounds read low 1 | S. cerevisiae deletion strains, locus YKR001C, strain vps1, active compounds read low 1.05 | S. cerevisiae deletion strains, locus YKR026C, strain gcn3, active compounds read low 1.02 | S. cerevisiae deletion strains, locus YKR091W, strain srl3, active compounds read low 1.01 | S. cerevisiae deletion strains, locus YLL001W, strain dnm1, active compounds read low 1.03 | S. cerevisiae deletion strains, locus YLL026W, active compounds read low 1.01 | S. cerevisiae deletion strains, locus YLL041C, strain sdh2, active compounds read low 1.01 | S. cerevisiae deletion strains, locus YLR027C, strain aat2, active compounds read low 1.01 | S. cerevisiae deletion strains, locus YLR039C, strain RIC1, active compounds read low 1.04 | S. cerevisiae deletion strains, locus YLR058C, strain SHM2, active compounds read low 1.01 | S. cerevisiae deletion strains, locus YLR102C, strain apc9, active compounds read low 1.01 | S. cerevisiae deletion strains, locus YLR221C, strain rsa3, active compounds read low 1.02 | S. cerevisiae deletion strains, locus YLR258W, strain gsy2, active compounds read low 1.02 | S. cerevisiae deletion strains, locus YLR262C, strain YPT6 (second series), active compounds read low 1.01 | S. cerevisiae deletion strains, locus YLR262C, strain YPT6, active compounds read low 1.03 | S. cerevisiae deletion strains, locus YLR268W, strain sec22, active compounds read low 1.03 | S. cerevisiae deletion strains, locus YLR320W, strain mms22, active compounds read low 1.03 | S. cerevisiae deletion strains, locus YLR330W, strain CHS5, active compounds read low 1.01 | S. cerevisiae deletion strains, locus YLR342W, strain FKS1 (second series), active compounds read low 1.02 | S. cerevisiae deletion strains, locus YLR342W, strain FKS1, active compounds read low 1.02 | S. cerevisiae deletion strains, locus YLR357W, strain rsc2, active compounds read low 1 | S. cerevisiae deletion strains, locus YLR370C, strain arc18, active compounds read low 1.02 | S. cerevisiae deletion strains, locus YLR371W, strain rom2, active compounds read low 1 | S. cerevisiae deletion strains, locus YLR384C, strain iki3, active compounds read low 1.01 | S. cerevisiae deletion strains, locus YLR418C, strain cdc73, active compounds read low 1.05 | S. cerevisiae deletion strains, locus YML016C, strain PPZ1, active compounds read low 1.01 | S. cerevisiae deletion strains, locus YML032C, strain rad52, active compounds read low 1.01 | S. cerevisiae deletion strains, locus YML120C, strain ndi1, active compounds read low 1.02 | S. cerevisiae deletion strains, locus YML124C, strain tub3, active compounds read low 1.01 | S. cerevisiae deletion strains, locus YMR058W, strain fet3, active compounds read low 1.01 | S. cerevisiae deletion strains, locus YMR078C, strain ctf18, active compounds read low 1.03 | S. cerevisiae deletion strains, locus YMR125W, strain sto1, active compounds read low 1 | S. cerevisiae deletion strains, locus YMR129W, active compounds read low 1.01 | S. cerevisiae deletion strains, locus YMR205C, strain PFK2, active compounds read low 1.01 | S. cerevisiae deletion strains, locus YMR223W, strain ubp8, active compounds read low 1.03 | S. cerevisiae deletion strains, locus YMR231W, strain pep5, active compounds read low 1.01 | S. cerevisiae deletion strains, locus YMR263W, strain SAP30, active compounds read low 1 | S. cerevisiae deletion strains, locus YMR307W, strain GAS1, active compounds read low 1.04 | S. cerevisiae deletion strains, locus YNL067W, strain RPL9B, active compounds read low 0.997 | S. cerevisiae deletion strains, locus YNL071W, strain lat1, active compounds read low 1.02 | S. cerevisiae deletion strains, locus YNL153C, strain GIM3, active compounds read low 1 | S. cerevisiae deletion strains, locus YNL175C, strain NOP13, active compounds read low 0.996 | S. cerevisiae deletion strains, locus YNL197C, strain WHI3, active compounds read low 1.01 | S. cerevisiae deletion strains, locus YNL209W, strain ssb2, active compounds read low 1 | S. cerevisiae deletion strains, locus YNL224C, strain SQS1, active compounds read low 0.995 | S. cerevisiae deletion strains, locus YNL233W, strain BNI4, active compounds read low 1 | S. cerevisiae deletion strains, locus YNL248C, strain rpa49, active compounds read low 1.01 | S. cerevisiae deletion strains, locus YNL250W, strain rad50, active compounds read low 1.03 | S. cerevisiae deletion strains, locus YNL271C, strain bni1, active compounds read low 1.02 | S. cerevisiae deletion strains, locus YNL298W, strain CLA4, active compounds read low 1.01 | S. cerevisiae deletion strains, locus YNL307C, strain MCK1, active compounds read low 1.02 | S. cerevisiae deletion strains, locus YNL322C, strain KRE1 (second series), active compounds read low 1.02 | S. cerevisiae deletion strains, locus YNL322C, strain KRE1, active compounds read low 0.993 and 1 | S. cerevisiae deletion strains, locus YNR049C, strain mso1, active compounds read low 1.01 | S. cerevisiae deletion strains, locus YNR052C, strain pop2, active compounds read low 1.02 | S. cerevisiae deletion strains, locus YOL006C, strain TOP1, active compounds read low 0.999 | S. cerevisiae deletion strains, locus YOL012C, strain htz1 1.91 | S. cerevisiae deletion strains, locus YOL147C, strain pex11, active compounds read low 1.02 | S. cerevisiae deletion strains, locus YOR001W, strain rrp6, active compounds read low 1.01 | S. cerevisiae deletion strains, locus YOR061W, strain CKA2, active compounds read low 1.02 | S. cerevisiae deletion strains, locus YOR069W, strain VPS5, active compounds read low 1.01 | S. cerevisiae deletion strains, locus YOR070C, strain gyp1, active compounds read low 1.01 | S. cerevisiae deletion strains, locus YOR080W, strain dia2, active compounds read low 1.02 | S. cerevisiae deletion strains, locus YOR083W, strain WHI5 (second series), active compounds read low 0.994 | S. cerevisiae deletion strains, locus YOR083W, strain WHI5, active compounds read low 1.02 | S. cerevisiae deletion strains, locus YOR106W, strain vam3, active compounds read low 1.01 | S. cerevisiae deletion strains, locus YOR136W, strain idh2, active compounds read low 1.02 | S. cerevisiae deletion strains, locus YOR144C, strain elg1, active compounds read low 1.01 | S. cerevisiae deletion strains, locus YOR184W, strain ser1, active compounds read low 1.02 | S. cerevisiae deletion strains, locus YOR265W, strain rbl2, active compounds read low 1.01 | S. cerevisiae deletion strains, locus YOR270C, strain vph1, active compounds read low 1.03 | S. cerevisiae deletion strains, locus YOR290C, strain snf2, active compounds read low 0.991 | S. cerevisiae deletion strains, locus YOR316C, strain cot1, active compounds read low 1.01 | S. cerevisiae deletion strains, locus YPL051W, strain arl3, active compounds read low 1.01 | S. cerevisiae deletion strains, locus YPL055C, strain LGE1, active compounds read low 0.992 | S. cerevisiae deletion strains, locus YPL078C, strain atp4, active compounds read low 1.01 | S. cerevisiae deletion strains, locus YPL106C, strain sse1, active compounds read low 0.999 | S. cerevisiae deletion strains, locus YPL240C, strain hsp82, active compounds read low 1.02 | S. cerevisiae deletion strains, locus YPL241C, strain CIN2, active compounds read low 1 | S. cerevisiae deletion strains, locus YPR119W, strain clb2, active compounds read low 1.01 | S. cerevisiae deletion strains, locus YPR141C, strain kar3, active compounds read low 1.01 | S. cerevisiae deletion strains, locus YPR163C, strain tif3, active compounds read low 1.02 | S. cerevisiae deletion strains, locus YPR167C, strain met16, active compounds read low 1.02 | S. cerevisiae deletion strains, strain wtn01, active compounds read low 1.02 | S. cerevisiae strains, strain wild type, active compounds read low 1
